IMPase Li inh: qHTS Assay for Identifying the Cell-Membrane Permeable IMPase Inhibitors: Potentiation with Lithium | CHO-M1 cells, IP1 TR-FRET (IP-One), carbachol + lithium | Potency, µM (top dose mostly 59.4 µM), for the others: at the highest dose activity, negative = IMPase inhibition, actives largely listed as inhibitors | 210,000 tested, 0.35% active; active = well fitted inhibition curve with a large enough effect; inconclusive = small, poorly fitted or top-dose-only effect; inactive = no such curve, though single readings can be large or run the other way;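 also: IP1 builds up when IMPase is blocked and the TR-FRET signal falls; potency is read from the fitted curve at half-maximal effect; plate controls were basal vehicle for no effect and high inhibitor control for full effect; nearly all actives have a fitted effect of over 50% in size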
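Readout is a homogeneous TR-FRET IP1 immunoassay (Ex 320, Em 665 and 620), where raised cytosolic IP1 lowers signal. Cells were CHO-M1 treated 30 min at 37C with test compounds plus a little lithium; AC50 values came from Hill-equation fitting.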
IMPase inh: qHTS Assay for Identifying the Cell-Membrane Permeable IMPase Inhibitors; Inositol monophosphatase 1 (Rattus norvegicus), P97697; 120,000 tested, under 10 active; AID 901, 2007; CHO-M1 cells, IP1 accumulation, HTRF TR-FRET ratio; inhibition (IP1 accumulation), % at 46.1 µM; active = well fitted curve in the direction sought with a large enough effect in the signal ratio, not every such curve was filed as active; inconclusive = small, poorly fitted or top-dose-only effect, or a change in a side signal; inactive = no such curve, though single readings can be large or run the other way; the % refers to the signal ratio;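 also: cells stimulated with carbachol in lithium chloride buffer; plate controls were DMSO basal wells for no effect and reference inhibitor wells for full effect; higher means more IMPase inhibition seen as more IP1 and lower FRET ratio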
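In this qHTS, compounds (final up to 46 uM) act on CHO-M1 cells that are then activated through the M1 receptor with carbachol, in pH 7.4 buffer containing 50 mM LiCl, for 30 min. IP1 accumulation is quantified by the IP-One immunoassay.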
PNC inhibitor: High Content Assay for Compounds that inhibit the Assembly of the Perinucleolar Compartment; activity change (PNC), negative = inhibition, % at 10 µM; PC3M PTB-GFP, PNC prevalence imaging, 16 h; hits give low values; 140,000 tested, 3.1% active; AID 2417, 2010;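 active = readout at or below -70, meaning at least 70% loss of cells showing the perinucleolar compartment, a nuclear body marking cancer cells; inconclusive = readout between -30 and a set limit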;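 also: plate controls were DMSO wells for no effect and camptothecin positive control wells for full effect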
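PC3M cells stably expressing PTB-GFP, 750–1000 cells/well, treated 16 h at 37 °C with compound (23 nl of library stock), in duplicate. After paraformaldehyde fixation and Hoechst stain, imaged at 20x; PNC prevalence scored by image analysis.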
ALDH1A1 inh: qHTS Assay for Inhibitors of Aldehyde Dehydrogenase 1 (ALDH1A1) | Aldehyde dehydrogenase 1A1 (Homo sapiens), P00352 | 220,000 tested, 7.3% active | Potency, µM (series often up to 75.3 µM), without a hit: at the highest dose activity, negative = inhibition, most hits filed as inhibitors | AID 1030, 2008 | Purified ALDH1A1, NADH fluorescence, propionaldehyde substrate;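 also: potency is read from the fitted curve at half-maximal effect; plate controls were no enzyme wells and a reference inhibitor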
Target sequence (P00352 whole entry, looked up): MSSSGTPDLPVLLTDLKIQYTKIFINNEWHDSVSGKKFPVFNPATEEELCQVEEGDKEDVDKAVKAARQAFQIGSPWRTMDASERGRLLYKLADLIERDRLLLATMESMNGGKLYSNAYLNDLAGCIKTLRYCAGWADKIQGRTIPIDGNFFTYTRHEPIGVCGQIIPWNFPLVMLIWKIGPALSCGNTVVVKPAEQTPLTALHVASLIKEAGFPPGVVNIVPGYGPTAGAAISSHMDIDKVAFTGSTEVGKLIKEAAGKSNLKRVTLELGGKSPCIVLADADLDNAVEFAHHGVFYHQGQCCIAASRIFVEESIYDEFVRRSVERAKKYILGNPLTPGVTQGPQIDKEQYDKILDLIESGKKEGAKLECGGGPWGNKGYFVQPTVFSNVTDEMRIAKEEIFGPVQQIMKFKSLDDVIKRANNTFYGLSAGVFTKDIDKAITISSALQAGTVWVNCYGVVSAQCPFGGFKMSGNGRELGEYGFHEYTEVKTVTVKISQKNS
HPGD block: qHTS Assay for Inhibitors of HPGD (15-Hydroxyprostaglandin Dehydrogenase); Potency, µM, for inactives: top-dose activity change, negative = inhibition, usual class: inhibitors; purified HPGD, NADH fluorescence kinetic, PGE2 substrate; 15-hydroxyprostaglandin dehydrogenase [NAD(+)] (Homo sapiens), P15428; AID 894, 2007; 150,000 tested, 4.3% active; also: potency is read from the fitted curve at half-maximal effect
Target sequence (P15428 whole entry, looked up): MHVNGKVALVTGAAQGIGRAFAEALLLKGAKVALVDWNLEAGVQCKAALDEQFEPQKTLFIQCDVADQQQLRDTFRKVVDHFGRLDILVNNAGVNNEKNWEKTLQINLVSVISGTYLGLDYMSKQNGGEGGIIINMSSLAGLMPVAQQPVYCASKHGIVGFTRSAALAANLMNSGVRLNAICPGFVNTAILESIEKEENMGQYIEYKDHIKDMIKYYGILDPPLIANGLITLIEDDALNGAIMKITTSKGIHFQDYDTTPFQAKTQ
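NADH formation kinetics: reaction with 30 uM PGE2 and 1 mM NAD+ (final), 20 nM enzyme, Tris-HCl pH 8 with Tween 20, after 15 min compound preincubation at room temperature. Fluorescence change, last versus first of five reads.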
* hit, by the source's call; ? = inconclusive; . = no result shown; [ ] = remark or other dose. This is a sample that favours compounds with a hit; in the whole collection about 11% have one here. Unless noted, calls follow the shape of the dose curve; as a rule, active = well fitted inhibition curve with a large enough effect (not every such curve was filed as active); inconclusive = small, poorly fitted or top-dose-only effect, or another doubt; inactive = no such curve, though single readings can be large or run the other way. Unless noted, % is scaled to controls: 0 for no effect and ±100 for the full control effect.

SMILES | IMPase Li inh | IMPase inh | PNC inhibitor | ALDH1A1 inh | HPGD block
O=C(CN1C(=O)C2C3C=CC(C3)C2C1=O)Nc1ccc(C(=O)O)cc1 (centres undefined) | -10%[38.3 µM] | 4 | 72 | 8% | -11%
CN1C(=O)C2C(c3ccc(N(C)C)cc3)NN(Cc3ccccc3)C2C1=O (centres undefined) | 14% | . | . | ? | .
Nc1ccc2oc(-c3cccc4ccccc34)nc2c1 | ? | -9 | -4 | ? | 22µM*
COc1ccc(S(=O)(=O)Cc2ccc(C(=O)N3CCN(C(=O)c4ccco4)CC3)o2)cc1 | 23%[38.3 µM] | 5 | 15 | 6µM* | -16%
O=C(CSc1ccc(-c2ccco2)nn1)c1ccccc1 | 13% | 0 | -10 | 8.9µM* | -19%
CCN(CC)S(=O)(=O)c1ccc(Cl)c(C(=O)Oc2cccnc2)c1 | 20%[38.3 µM] | -8 | 7 | 14µM* | -26%
Cc1csc(NC(=O)c2cc3c(s2)CCCCC3)n1 | 35%[38.3 µM] | 1 | ? | ? | 25µM*
Cc1cccc(/C(N)=N/OC(=O)CCCN2C(=O)c3ccccc3C2=O)c1 | -3%[38.3 µM] | -4 | 19 | 0% | -24%
CCS(=O)(=O)N1CCCC(C(=O)NC2CCCCC2C)C1 (centres undefined) | 6%[38.3 µM] | -10 | 63 | 0% | 1%
CCn1c(SCc2ccc(F)cc2)nc2c(c1=O)SCC2 | 6% | . | . | -6% | .
Cc1cc(C)c(NC(=S)NC(=O)c2c(Cl)c(C)nn2C)c([N+](=O)[O-])c1 | 7% | . | ? | ? | -7%
O=C1c2ccccc2C(Nc2ccccc2)N1c1ccc(Cl)cn1 (centres undefined) | 27%[38.3 µM] | 14 | -1 | ? | -19%
CC1CCN(CCC(=O)N2CCCc3c2c(=O)oc2ccc(O)cc32)CC1 | 1%[38.3 µM] | 7 | -8 | 2.2µM* | -1%
COc1ccc(-n2c(COc3ccccc3)nnc2SCC(N)=O)cc1 | -2%[38.3 µM] | ? | -19 | 0% | 1%
O=C(O)/C=C\C(=O)NNC(=O)c1cc(-c2ccccc2)n[nH]1 | . | . | . | 25µM* | .
CCOC(=O)c1n[nH]c(=O)c2ccccc12 | -3% | . | . | 4% | .
CC(C)C(=O)NCCc1c[nH]c2ccccc12 | -8% | . | -124* | 0% | -25%
CCCn1c(N2CCN(CC(=O)Nc3ccc4c(c3)OCCO4)CC2)nc2ccccc21 | 7% | -5 | -24 | 25µM* | -7%
COc1cc(NS(=O)(=O)c2ccc(NC(=O)/C(=C\c3ccccc3OC)NC(=O)c3ccccc3)cc2)nc(OC)n1 | 0% | 0 | 0 | -6% | -11%
S=c1[nH]nc(-c2ccc3ccccc3n2)n1-c1ccc(Cl)cc1 | -6% | -18 | -6 | ? | 10µM*
CCOC(=O)C(Cc1c[nH]c2ccccc12)NC(=O)COc1ccc(Cl)c(C)c1 (centres undefined) | . | -2 | . | . | .
Cc1ccc(C)c(N2CCN(C(=O)C3CCC(CNS(=O)(=O)c4ccc(Br)s4)CC3)CC2)c1 (centres undefined) | . | 6 | . | . | .
N#CCCN(C(=O)CO/N=C/c1cccc([N+](=O)[O-])c1)c1ccccc1 | 14% | . | . | 25µM* | .
Cc1cc(C(=O)CCl)c(C)n1-c1ccon1 | 23% | . | . | 0.63µM* | .
CCCCc1ccc(-c2csc(/C(C#N)=C\c3ccco3)n2)cc1 | 12% | . | -111* | -5% | -27%
SMILES | IMPase Li inh | IMPase inh | PNC inhibitor | ALDH1A1 inh | HPGD block
O=C(CC1Sc2ncnn2C1=O)Nc1ccccc1 (centres undefined) | -20%[38.3 µM] | -3 | -3 | 2µM* | 16µM*
COc1cc(C(=O)NCC(=O)N/N=C/c2ccc(OC(=O)c3ccco3)cc2)cc(OC)c1OC | 7% | . | . | 7% | .
O=C(Cn1cnc2c(cnn2-c2ccc(F)cc2)c1=O)NCc1ccco1 | -13%[38.3 µM] | -3 | 15 | -5% | -14%
COc1ccccc1-n1cnnc1SCC(=O)c1c[nH]c2ccccc12 | 3% | . | 7 | 10µM* | -14%
COc1cc2[nH]c(=O)c(C(=O)NCCCN3CCOCC3)c(O)c2cc1OC | 5% | . | . | ? | .
O=C(CSc1nc2ncc(Cl)cc2[nH]1)N(Cc1ccccc1)C1CCS(=O)(=O)C1 (centres undefined) | -1% | . | . | ? | .
COC(=O)C1(C(=O)OC)CC2=CC(CC2=O)Cc2ccccc2[C@@H]1C[N+](=O)[O-] (some centres undefined) | 1% | . | . | 9% | -4%
C#CCCOC(=O)N1C2=NC(C(=O)OC)=C(C(=O)OC)[C@@H]3N(CC#CC)c4ccccc4[C@]23C[C@H]1C(=O)OC | 8% | . | . | 7%[13.5 µM] | -4%
O=C(CN1C(=O)/C(=C\c2cccc(Cl)c2)Oc2ccccc21)N1CCN(c2ccccn2)CC1 | -3% | . | . | ? | .
CCOCC(=O)Nc1ccc(S(=O)(=O)NCCc2ccccc2)cc1 | -7%[38.3 µM] | -3 | 3 | 10µM* | -5%
Fc1ccc(Nc2ccnc(-c3ccoc3)n2)cc1 | 9% | . | . | 32µM* | .
Cc1ccc(S(=O)(=O)Nc2nc3ccc(S(C)(=O)=O)cc3s2)cc1 | 11%[38.3 µM] | -6 | ? | ? | 25µM*
CCCN1C(=O)/C(=C/c2nc3ccccc3c(=O)[nH]2)c2ccccc21 | 18% | . | -20 | 2.5µM* | -5%
COc1ccc(CCn2c(Br)nc3c2c(=O)[nH]c(=O)n3C)cc1 | 0%[38.3 µM] | -1 | -82* | 6% | 13µM*
O=C1CC(N2CCOCC2)C(=O)N1c1cc(Cl)cc(Cl)c1 (centres undefined) | -24%[38.3 µM] | -4 | ? | 3.2µM* | -26%
COc1cccc(NC(=S)N2CCn3cccc3C2c2cccnc2)c1 (centres undefined) | 22% | . | . | 14µM* | .
O=C(Nc1ccccc1C(=O)NC(Cc1ccccc1)C(=O)NC1CCCCCC1)c1ccccc1 (centres undefined) | -3%[38.3 µM] | 9 | 41 | ? | ?
Cc1ncc([N+](=O)[O-])n1C[C@H](O)CCl | 2% | -4[20.6 µM] | . | -2%[20.9 µM] | -8%
CCc1ccc(-c2nc3cc(NC(=O)c4cc5ccccc5cc4OC)ccc3o2)cc1 | . | -8 | . | . | .
Cc1cccc(C(=O)Nc2cccc(OCC(=O)O)c2)c1 | 5% | . | . | 2% | .
Cc1onc(-c2ccccc2)c1C(=O)N/N=C/c1ccc([N+](=O)[O-])s1 | 7% | . | 31 | -6% | ?
Cc1sc2nc(CSCC(=O)Nc3ccc(OC(F)F)cc3)[nH]c(=O)c2c1C | 9% | . | . | 40µM* | .

Screens as filed in PubChem BioAssay.
